For orientation: inhibition means the relative decrease from the control value, in per cent.

The target of experiment [1] is T1, Mitogen-activated protein kinase 12 (Homo sapiens) (UniProt P53778).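 Note: values are averaged p38gamma kinase inhibition readings, compounds tested at 1 µM.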
T1 sequence (whole entry): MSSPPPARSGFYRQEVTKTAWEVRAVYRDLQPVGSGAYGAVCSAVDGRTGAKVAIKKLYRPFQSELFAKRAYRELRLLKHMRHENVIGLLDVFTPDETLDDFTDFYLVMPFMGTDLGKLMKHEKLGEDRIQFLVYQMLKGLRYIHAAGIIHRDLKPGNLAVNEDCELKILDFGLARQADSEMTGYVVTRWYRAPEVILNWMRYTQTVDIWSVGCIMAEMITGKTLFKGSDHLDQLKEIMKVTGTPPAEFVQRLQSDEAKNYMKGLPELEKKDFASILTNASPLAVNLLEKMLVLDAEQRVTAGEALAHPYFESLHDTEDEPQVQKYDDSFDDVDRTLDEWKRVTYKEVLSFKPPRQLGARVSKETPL
As to conditions: at 1 µM.

Experiment [2] deals with SRSF protein kinase 1 (Homo sapiens) (UniProt Q96SB4). The following applies: at 0.1 µM.
Experiment [3] shares this target. As to conditions: at 1 µM.
The target in experiment [4] is Phosphatidylinositol 4,5-bisphosphate 3-kinase catalytic subunit alpha isoform (Homo sapiens) (UniProt P42336). As to conditions: at 0.1 µM.
The target is the same in experiment [5]. The following applies: at 1 µM.
For experiment [6], the target named is T2, Phosphatidylinositol 4,5-bisphosphate 3-kinase catalytic subunit delta isoform (Homo sapiens) (UniProt O00329).
T2 sequence (whole entry): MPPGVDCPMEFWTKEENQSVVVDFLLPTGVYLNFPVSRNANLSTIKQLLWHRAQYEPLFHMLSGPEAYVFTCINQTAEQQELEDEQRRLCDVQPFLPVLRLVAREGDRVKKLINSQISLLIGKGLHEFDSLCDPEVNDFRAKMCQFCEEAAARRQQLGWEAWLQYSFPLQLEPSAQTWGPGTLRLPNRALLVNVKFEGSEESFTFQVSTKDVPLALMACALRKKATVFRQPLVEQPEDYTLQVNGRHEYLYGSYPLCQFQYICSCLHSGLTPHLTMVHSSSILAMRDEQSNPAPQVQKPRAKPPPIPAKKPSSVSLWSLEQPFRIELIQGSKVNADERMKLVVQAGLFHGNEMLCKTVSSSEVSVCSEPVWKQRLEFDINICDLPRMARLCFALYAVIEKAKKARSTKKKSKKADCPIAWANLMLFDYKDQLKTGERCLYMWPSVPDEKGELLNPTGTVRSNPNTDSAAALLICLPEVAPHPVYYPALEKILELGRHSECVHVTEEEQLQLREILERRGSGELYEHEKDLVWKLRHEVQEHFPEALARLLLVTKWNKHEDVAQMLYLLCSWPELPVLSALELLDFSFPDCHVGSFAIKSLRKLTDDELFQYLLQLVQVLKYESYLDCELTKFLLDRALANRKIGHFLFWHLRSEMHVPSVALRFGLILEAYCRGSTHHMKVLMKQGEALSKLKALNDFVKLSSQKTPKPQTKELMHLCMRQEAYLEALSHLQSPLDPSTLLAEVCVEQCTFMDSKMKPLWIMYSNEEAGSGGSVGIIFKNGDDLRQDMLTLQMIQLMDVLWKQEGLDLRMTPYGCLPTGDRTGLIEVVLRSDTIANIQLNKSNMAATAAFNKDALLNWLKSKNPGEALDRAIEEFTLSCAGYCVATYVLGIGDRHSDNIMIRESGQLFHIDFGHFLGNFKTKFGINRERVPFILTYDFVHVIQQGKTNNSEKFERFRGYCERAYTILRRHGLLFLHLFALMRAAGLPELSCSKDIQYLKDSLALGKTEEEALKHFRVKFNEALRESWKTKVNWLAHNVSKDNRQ
As to conditions: at 0.1 µM.

The target of experiment [7] is T2, Phosphatidylinositol 4,5-bisphosphate 3-kinase catalytic subunit delta isoform (Homo sapiens). The following applies: at 1 µM.
Experiment [8] concerns the target Phosphatidylinositol 4-kinase beta (Homo sapiens) (UniProt Q9UBF8). As to conditions: at 0.1 µM.
For experiment [9] the target is unchanged. As to conditions: at 1 µM.
Experiment [10] addresses Sphingosine kinase 1 (Homo sapiens) (UniProt Q9NYA1). The following applies: at 0.1 µM.
Experiment [11] has the same target. The following applies: at 1 µM.
In experiment [12] the target is T3, Sphingosine kinase 2 (Homo sapiens) (UniProt Q9NRA0).
T3 sequence (whole entry): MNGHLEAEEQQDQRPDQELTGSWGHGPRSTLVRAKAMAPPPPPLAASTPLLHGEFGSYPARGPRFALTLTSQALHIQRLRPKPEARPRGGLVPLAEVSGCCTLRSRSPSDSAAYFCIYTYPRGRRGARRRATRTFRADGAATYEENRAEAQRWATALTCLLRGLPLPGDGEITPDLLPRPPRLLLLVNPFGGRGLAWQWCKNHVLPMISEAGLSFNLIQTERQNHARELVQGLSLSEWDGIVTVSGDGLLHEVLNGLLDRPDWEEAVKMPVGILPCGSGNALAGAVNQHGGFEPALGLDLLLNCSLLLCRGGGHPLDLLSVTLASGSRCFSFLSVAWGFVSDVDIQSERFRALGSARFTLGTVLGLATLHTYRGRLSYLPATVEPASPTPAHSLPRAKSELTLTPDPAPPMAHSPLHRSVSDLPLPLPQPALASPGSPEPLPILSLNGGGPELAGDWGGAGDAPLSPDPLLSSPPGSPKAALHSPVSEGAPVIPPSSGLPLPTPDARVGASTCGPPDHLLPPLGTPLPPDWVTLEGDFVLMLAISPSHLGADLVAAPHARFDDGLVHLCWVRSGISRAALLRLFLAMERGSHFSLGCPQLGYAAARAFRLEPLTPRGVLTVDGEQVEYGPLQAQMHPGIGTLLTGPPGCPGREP
The following applies: at 0.1 µM.

For experiment [13], the target named is T3, Sphingosine kinase 2 (Homo sapiens). As to conditions: at 1 µM.
For experiment [14], the target named is Casein kinase II subunit alpha (Homo sapiens) (UniProt P68400). The following applies: at 0.1 µM.
Experiment [15] shares this target. The following applies: at 1 µM.
Experiment [16] addresses T4, Inhibitor of nuclear factor kappa-B kinase subunit alpha (Homo sapiens) (UniProt O15111).
T4 sequence (whole entry): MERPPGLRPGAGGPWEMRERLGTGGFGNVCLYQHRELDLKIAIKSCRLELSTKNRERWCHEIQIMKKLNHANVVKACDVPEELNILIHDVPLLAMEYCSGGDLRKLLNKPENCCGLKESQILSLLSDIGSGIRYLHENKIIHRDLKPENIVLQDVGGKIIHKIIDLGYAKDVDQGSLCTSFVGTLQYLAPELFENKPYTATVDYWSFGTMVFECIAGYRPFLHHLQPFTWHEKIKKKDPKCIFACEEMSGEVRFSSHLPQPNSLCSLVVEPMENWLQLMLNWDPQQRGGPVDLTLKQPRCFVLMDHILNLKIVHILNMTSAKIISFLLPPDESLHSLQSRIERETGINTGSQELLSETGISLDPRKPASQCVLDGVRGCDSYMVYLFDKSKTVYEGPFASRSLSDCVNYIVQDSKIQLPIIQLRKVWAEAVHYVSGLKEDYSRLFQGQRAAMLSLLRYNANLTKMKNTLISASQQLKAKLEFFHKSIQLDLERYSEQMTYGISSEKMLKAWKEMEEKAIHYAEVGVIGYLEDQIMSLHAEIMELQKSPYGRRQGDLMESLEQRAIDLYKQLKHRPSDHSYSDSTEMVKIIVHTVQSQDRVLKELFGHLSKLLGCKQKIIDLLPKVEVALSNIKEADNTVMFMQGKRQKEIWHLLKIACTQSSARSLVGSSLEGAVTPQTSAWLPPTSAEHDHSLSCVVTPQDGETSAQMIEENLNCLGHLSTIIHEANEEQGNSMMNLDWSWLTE
As to conditions: at 0.1 µM.

Experiment [17] addresses T4, Inhibitor of nuclear factor kappa-B kinase subunit alpha (Homo sapiens). As to conditions: at 1 µM.
In experiment [18] the target is T5, Inhibitor of nuclear factor kappa-B kinase subunit beta (Homo sapiens) (UniProt O14920).
T5 sequence (whole entry): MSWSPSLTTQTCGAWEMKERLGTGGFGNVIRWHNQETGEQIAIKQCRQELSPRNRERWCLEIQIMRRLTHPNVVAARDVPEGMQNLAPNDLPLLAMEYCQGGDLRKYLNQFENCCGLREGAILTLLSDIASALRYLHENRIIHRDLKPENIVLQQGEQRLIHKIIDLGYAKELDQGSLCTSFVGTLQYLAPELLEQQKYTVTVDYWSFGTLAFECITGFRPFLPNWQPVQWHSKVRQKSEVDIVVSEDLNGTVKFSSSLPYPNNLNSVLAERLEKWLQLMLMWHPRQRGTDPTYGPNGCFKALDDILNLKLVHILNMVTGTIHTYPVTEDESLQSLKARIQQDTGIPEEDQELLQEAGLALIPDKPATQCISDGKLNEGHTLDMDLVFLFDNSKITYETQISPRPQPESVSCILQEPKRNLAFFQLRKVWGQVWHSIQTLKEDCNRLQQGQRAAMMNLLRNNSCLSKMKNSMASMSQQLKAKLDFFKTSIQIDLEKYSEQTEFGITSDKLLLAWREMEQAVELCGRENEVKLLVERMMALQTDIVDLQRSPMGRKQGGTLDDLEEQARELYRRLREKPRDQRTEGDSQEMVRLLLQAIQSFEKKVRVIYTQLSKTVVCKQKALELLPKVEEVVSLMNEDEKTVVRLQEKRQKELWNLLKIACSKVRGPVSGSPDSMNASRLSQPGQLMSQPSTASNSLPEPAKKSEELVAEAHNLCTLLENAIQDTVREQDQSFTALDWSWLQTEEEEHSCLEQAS
As to conditions: at 0.1 µM.

The target of experiment [19] is T5, Inhibitor of nuclear factor kappa-B kinase subunit beta (Homo sapiens). As to conditions: at 1 µM.
The target of experiment [20] is T6, Inhibitor of nuclear factor kappa-B kinase subunit epsilon (Homo sapiens) (UniProt Q14164).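 Note: mean inhibition of IKKε reported, from the GSK PKIS dataset.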
T6 sequence (whole entry): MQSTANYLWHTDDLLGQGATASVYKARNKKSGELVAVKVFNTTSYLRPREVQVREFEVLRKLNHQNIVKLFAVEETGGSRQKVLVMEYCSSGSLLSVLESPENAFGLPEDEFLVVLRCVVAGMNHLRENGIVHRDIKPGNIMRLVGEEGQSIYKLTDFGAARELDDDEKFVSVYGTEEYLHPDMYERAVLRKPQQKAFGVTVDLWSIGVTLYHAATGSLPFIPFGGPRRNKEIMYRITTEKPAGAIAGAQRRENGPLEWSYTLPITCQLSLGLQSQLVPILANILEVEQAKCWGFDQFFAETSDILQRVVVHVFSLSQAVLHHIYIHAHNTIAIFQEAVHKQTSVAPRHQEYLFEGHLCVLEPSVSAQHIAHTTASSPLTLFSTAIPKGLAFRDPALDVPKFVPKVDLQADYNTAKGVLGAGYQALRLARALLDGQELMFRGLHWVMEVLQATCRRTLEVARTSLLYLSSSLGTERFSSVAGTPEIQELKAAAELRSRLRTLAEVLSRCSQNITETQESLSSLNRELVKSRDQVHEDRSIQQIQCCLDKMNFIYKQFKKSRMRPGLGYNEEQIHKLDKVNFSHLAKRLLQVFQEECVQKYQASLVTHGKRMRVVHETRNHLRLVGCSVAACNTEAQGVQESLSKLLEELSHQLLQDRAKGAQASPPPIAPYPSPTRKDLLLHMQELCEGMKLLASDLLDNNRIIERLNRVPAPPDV
The following applies: at 0.1 µM.

Sequence of Phosphatidylinositol 4,5-bisphosphate 3-kinase catalytic subunit alpha isoform (Homo sapiens) (P42336 whole entry, canonical isoform): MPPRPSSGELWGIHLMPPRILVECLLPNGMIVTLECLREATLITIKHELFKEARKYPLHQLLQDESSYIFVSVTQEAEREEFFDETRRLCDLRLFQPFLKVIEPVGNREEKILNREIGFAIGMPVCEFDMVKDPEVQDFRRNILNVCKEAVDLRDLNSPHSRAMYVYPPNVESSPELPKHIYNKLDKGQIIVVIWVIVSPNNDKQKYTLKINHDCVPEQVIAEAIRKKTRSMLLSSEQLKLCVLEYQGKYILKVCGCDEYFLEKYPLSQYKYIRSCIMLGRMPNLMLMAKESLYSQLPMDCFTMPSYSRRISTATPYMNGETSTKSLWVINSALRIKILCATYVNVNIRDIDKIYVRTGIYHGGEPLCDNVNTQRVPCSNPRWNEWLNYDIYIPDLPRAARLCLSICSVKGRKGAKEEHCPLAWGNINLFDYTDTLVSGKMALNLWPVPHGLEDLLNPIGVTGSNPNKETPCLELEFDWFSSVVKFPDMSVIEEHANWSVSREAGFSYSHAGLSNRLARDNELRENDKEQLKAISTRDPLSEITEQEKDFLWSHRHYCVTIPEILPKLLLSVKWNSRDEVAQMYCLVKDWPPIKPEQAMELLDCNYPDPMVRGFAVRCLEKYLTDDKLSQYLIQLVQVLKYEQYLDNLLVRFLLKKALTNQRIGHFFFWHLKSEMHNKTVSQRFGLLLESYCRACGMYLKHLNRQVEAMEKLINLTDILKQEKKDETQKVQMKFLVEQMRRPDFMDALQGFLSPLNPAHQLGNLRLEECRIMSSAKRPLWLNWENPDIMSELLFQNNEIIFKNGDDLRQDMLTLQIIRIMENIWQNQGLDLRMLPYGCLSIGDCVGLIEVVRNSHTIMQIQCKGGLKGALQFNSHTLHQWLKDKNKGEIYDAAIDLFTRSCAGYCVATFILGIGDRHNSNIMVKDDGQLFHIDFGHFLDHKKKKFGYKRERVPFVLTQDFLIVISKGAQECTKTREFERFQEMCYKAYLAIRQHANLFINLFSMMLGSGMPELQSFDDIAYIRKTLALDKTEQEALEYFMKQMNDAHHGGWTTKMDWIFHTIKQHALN
Sequence of Phosphatidylinositol 4-kinase beta (Homo sapiens) (Q9UBF8 2-816 limits assumed): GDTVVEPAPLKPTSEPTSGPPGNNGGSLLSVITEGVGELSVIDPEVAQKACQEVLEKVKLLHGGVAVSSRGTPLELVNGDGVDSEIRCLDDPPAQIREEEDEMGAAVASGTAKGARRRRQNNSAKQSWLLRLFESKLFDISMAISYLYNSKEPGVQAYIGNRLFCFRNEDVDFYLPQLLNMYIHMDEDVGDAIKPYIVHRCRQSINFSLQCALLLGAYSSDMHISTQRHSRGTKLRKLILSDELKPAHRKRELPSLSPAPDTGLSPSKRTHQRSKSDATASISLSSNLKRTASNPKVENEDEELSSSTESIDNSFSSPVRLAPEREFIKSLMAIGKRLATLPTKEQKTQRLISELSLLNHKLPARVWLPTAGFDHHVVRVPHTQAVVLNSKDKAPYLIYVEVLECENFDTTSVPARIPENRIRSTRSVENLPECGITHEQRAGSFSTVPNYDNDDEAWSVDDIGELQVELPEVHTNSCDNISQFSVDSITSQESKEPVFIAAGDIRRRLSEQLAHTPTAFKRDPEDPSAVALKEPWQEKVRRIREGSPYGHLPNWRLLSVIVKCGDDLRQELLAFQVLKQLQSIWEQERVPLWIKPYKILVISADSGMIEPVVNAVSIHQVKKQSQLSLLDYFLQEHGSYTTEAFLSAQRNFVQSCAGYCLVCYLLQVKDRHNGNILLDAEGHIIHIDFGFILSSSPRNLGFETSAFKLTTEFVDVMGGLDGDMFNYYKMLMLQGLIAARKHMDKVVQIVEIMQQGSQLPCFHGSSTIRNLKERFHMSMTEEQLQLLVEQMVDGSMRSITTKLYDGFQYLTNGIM
Sequence of Casein kinase II subunit alpha (Homo sapiens) (P68400 whole entry, looked up): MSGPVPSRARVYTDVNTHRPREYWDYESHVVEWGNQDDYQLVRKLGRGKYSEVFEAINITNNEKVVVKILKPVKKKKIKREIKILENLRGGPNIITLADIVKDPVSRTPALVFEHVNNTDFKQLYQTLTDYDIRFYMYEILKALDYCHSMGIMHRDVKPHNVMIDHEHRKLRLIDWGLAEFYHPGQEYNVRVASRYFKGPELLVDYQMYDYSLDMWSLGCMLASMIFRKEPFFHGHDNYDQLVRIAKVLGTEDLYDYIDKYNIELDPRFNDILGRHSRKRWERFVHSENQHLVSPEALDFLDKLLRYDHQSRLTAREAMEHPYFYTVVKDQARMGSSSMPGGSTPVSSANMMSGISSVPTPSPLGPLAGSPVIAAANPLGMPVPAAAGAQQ
Sequence of Sphingosine kinase 1 (Homo sapiens) (Q9NYA1 whole entry): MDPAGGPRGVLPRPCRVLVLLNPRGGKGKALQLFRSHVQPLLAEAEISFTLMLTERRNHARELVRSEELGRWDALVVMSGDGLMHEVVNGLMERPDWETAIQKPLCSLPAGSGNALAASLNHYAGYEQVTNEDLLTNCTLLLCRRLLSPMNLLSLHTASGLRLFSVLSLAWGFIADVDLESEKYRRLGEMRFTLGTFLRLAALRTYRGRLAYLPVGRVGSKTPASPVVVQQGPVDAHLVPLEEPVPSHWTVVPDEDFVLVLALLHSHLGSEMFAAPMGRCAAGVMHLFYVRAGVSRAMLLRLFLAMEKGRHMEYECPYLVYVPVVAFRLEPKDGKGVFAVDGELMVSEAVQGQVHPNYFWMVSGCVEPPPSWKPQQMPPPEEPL
Sequence of SRSF protein kinase 1 (Homo sapiens) (Q96SB4 whole entry): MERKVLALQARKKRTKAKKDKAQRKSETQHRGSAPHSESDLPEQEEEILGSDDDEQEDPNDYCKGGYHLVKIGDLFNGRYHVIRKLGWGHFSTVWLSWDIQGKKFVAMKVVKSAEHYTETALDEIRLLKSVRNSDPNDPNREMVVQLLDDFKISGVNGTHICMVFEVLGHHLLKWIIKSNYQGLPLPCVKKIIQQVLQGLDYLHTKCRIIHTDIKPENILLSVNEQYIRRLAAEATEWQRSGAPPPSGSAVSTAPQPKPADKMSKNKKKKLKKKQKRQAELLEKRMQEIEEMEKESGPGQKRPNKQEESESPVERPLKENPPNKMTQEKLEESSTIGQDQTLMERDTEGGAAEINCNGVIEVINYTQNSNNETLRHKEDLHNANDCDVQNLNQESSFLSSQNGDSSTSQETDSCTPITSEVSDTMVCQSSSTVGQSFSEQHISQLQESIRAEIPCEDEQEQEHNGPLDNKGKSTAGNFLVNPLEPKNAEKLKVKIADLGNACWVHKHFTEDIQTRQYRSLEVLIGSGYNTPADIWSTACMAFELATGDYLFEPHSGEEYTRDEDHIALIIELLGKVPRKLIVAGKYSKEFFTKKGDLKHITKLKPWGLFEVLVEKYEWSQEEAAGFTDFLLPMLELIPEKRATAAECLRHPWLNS

For `O=C(Nc1n[nH]c2nc(-c3ccc(O)cc3)c(Br)cc12)C1CC1`, the inhibition in [1] is 16.6%; in experiment [2], -0.67%; in experiment [3], 0.36%; in [4], 6.93%; in experiment [5] it was 6%; in [6], 3.58%. For the same compound, the inhibition is 6.8% in experiment [7]; -5.7% in experiment [8]; 3.27% in experiment [9]; -0.06% in [10]; -0.49% in [11]; -0.76% in [12]. The inhibition was -0.74% in experiment [13]; 3.43% in [14]; 5.84% in experiment [15]; 8.51% in [16]; 12.4% in [17]; 6.98% in experiment [18]. For the same compound, the inhibition is 9.61% in experiment [19] and 8.95% in experiment [20].

Take `COc1cc2ncn(-c3cc(OCc4ccccc4C(F)(F)F)c(C(C)=O)s3)c2cc1OC`: the inhibition was 2.91% in experiment [1]; -0.85% in [2]; -1.87% in [3]; 1.72% in [4]; 2.65% in experiment [5]; 1.03% in experiment [6]. The inhibition in experiment [7] was 1.51%; in [8] it was 1.58%; in [9] it was -4.62%; in experiment [10] it was -1.64%; in experiment [11] it was -6.56%; in experiment [12] it was -0.29%. Besides, the inhibition in [13] was -1.72%; in experiment [14], 5.99%; in [15], 2.45%; in [16], 2.23%; in experiment [17] it was 7.97%; in experiment [18], 5.2%. In addition, the inhibition was 9.05% in experiment [19] and 6.32% in experiment [20].

These data come from ChEMBL document CHEMBL1961873, “Compounds: GSK PKIS; Assays: Nanosyn kinase panel” (2012).
